# Measured values as given in PubChem BioAssay (NCATS).
# Inconclusive results are not listed. Active and inactive are the calls of the source. The call rests on the fitted dose curve; in most records, active means well fitted cell-killing curve with a large enough effect; inconclusive means small, poorly fitted or top-dose-only effect, or effect the other way; inactive means no such curve, though single readings can be large or run the other way.
# Assay: Quantitative High-Throughput drug screen in 47 multiple myeloma cell lines against the NCATS MIPE library collection: RPMI8226_ATCC cell viability assay (AID 1919871); further: nearly all actives have a fitted effect of over 30% in size
# Conditions: RPMI8226 myeloma viability, CellTiter-Glo ATP luminescence, 48 h; series mostly up to 45.8 µM; viability (% of control): at the top concentration
# Description: PI: Beverly A. Mock Ph.D.
# Laboratory of Cancer Biology and Genetics,
# Center for Cancer Research, National Cancer Institute,
# National Institute of Health, Bethesda, Maryland
# Drug resistance and disease progression are common in multiple myeloma (MM) patients, underscoring the need for new therapeutic combinations. […] We hypothesized that effective combinations would reduce MYC expression and enhance p16 activity. […] These preclinical data identify potentially useful drug combinations for evaluation in drug-resistant MM and reveal potential mechanisms of combined drug sensitivity.
# Described herein is the primary MIPE qHTS used to cherrypick compounds. Validated compounds were then further tested for potential synergistic activiy.
# [1] Peat TJ, Gaikwad SM, Dubois W, Gyabaah-Kessie N, Zhang S, Gorjifard S, Phyo Z, Andres M, Hughitt VK, Simpson RM, Miller MA, Girvin AT, Taylor A, Williams D, D'Antonio N, Zhang Y, Rajagopalan A, Flietner E, Wilson K, Zhang X, Shinn P, Klumpp-Thomas C, McKnight C, Itkin Z, Chen L, Kazandijian D, Zhang J, Michalowski AM, Simmons JK, Keats J, Thomas CJ, Mock BA. Drug combinations identified by high-throughput screening promote cell cycle transition and upregulate Smad pathways in myeloma. Cancer Lett. 2023 Aug 1;568:216284. doi: 10.1016/j.canlet.2023.216284. Epub 2023 Jun 24. PMID: 37356470; PMCID: PMC10408729.
# SEQUENCE No. (e.g., 1, 2, 3, etc.); […] (e.g., Cells, Incubation, Reagent, etc.); VALUE and DESCRIPTION.
# 1; Cells; 5 uL; white, solid bottom 1536-well Greiner assay plate.
# 2; Compounds; 23 nL; Kalypsis pin tool (Wako USA) equipped with a 1536-well pin head to transfer to the assay plates.
# 3; Incubation; 48 hours; 37C incubation.
# 4; Reagent;5uL; CellTiter Glo (Promega).
# 5; Detector; 425V; Luminescence; Viewlux PerkinElmer.
# NOTES (numbers refer to Sequence numbers above)
# 1. The cell-based screening methods employed in this study were like those previously published. Briefly, the corresponding myeloma cell lines were screened in 1,536-well plates with 500 cells, 5-uL per well for inhibition of cell viability (assessed by measuring ATP levels with CellTiterGlo).
# 2. NCATS MIPE 4.0 library of approved and investigational drugs were added using the Kalypsis pin tool. Wells treated with DMSO only for 100% viability and media only for 0% viability were used as controls.
# 3. The assay plates were covered and incubated for 48 hours in a 37C, 5% CO2 incubator with controlled humidity.
# 4. After 48 hours, CellTilter-GloTM luminescent substrate mix (Promega) reagent was added to the assay plate and plates we incubated for 5 min at room temperature.
# 5. Signal was measured as median relative luminescence units on a ViewLux (PerkinElmer) multiplate reader.
# [1] Heske CM, Davis MI, Baumgart JT, Wilson K, Gormally MV, Chen L, Zhang X, Ceribelli M, Duveau DY, Guha R, Ferrer M, Arnaldez FI, Ji J, Tran HL, Zhang Y, Mendoza A, Helman LJ, Thomas CJ. Matrix Screen Identifies Synergistic Combination of PARP Inhibitors and Nicotinamide Phosphoribosyltransferase (NAMPT) Inhibitors in Ewing Sarcoma. Clin Cancer Res. 2017 Dec 1;23(23):7301-7311. doi: 10.1158/1078-0432.CCR-17-1121. Epub 2017 Sep 12. PMID: 28899971; PMCID: PMC6636827.
# Potency means the concentration at half of the fitted maximal effect.
SMILES,viability (% of control),Potency
NC(=O)c1ncn([C@@H]2O[C@H](CO)[C@@H](O)[C@@H]2O)n1,122% (inactive),
CC(C)(C)c1nc(-c2cccc(NS(=O)(=O)c3c(F)cccc3F)c2F)c(-c2ccnc(N)n2)s1,,13.2 µM (active)
CN1CCN(c2ncc(-c3cc(Cl)cc(Cl)c3Cl)c(N)n2)CC1,126% (inactive),
CC(=O)Nc1cccc(-n2c(=O)n(C3CC3)c(=O)c3c(Nc4ccc(I)cc4F)n(C)c(=O)c(C)c32)c1,,1.66 µM (active)
O=C(c1ccc(F)c(F)c1Nc1ccc(I)cc1F)N1CC(O)([C@H]2CCCCN2)C1,,20.9 µM (active)
CO[C@H]1O[C@@H]2O[C@@]3(C)CC[C@@H]4[C@@H](C)CC[C@@H]([C@H]1C)[C@@]24OO3,,0.833 µM (active)
CC1CCN(c2cc(N3CCN(C)CC3)ccc2NC(=O)c2cc(C#N)c[nH]2)CC1,,18.7 µM (active)
CN[C@@H](C)[C@H]1[C@H](O)C[C@@]2(C)[C@@H]3CC[C@H]4C(C)(C)[C@@H](NC)CC[C@@]45C[C@@]35CC[C@]12C,93.8% (inactive),
CN(C)CCOc1ccc(C(=C(CCCl)c2ccccc2)c2ccccc2)cc1,,26.4 µM (active)
COc1cc2nccc(Oc3ccc(NC(=O)Nc4cc(C)on4)c(Cl)c3)c2cc1OC,,23.5 µM (active)
CO[C@H]1/C=C\O[C@@]2(C)Oc3c(C)c(O)c4c(O)c(c5c(nc6cc(C)ccn65)c4c3C2=O)NC(=O)C(C)=CC=C[C@H](C)[C@H](O)[C@@H](C)[C@@H](O)[C@@H](C)[C@H](OC(C)=O)[C@H]1C,,20.9 µM (active)
Oc1ccc(C=Cc2cc(O)cc(O)c2)cc1,,18.7 µM (active)
CC(C)(F)C[C@H](N[C@@H](c1ccc(-c2ccc(S(C)(=O)=O)cc2)cc1)C(F)(F)F)C(=O)NC1(C#N)CC1,,20.9 µM (active)
OC[C@H]1O[C@@H](OCCc2ccc(O)cc2)[C@H](O)[C@@H](O)[C@H]1O,123% (inactive),
CN1CCN(c2cccc(Nc3nc4c(-c5ccc(S(C)(=O)=O)cc5)cccn4n3)c2)CC1,,9.35 µM (active)
Nc1[nH]nc2nnc(-c3c(-c4ccccc4)nn4ccccc34)cc12,100% (inactive),
CN(C(Cc1ccc(OS(=O)(=O)c2cccc3cnccc23)cc1)C(=O)N1CCN(c2ccccc2)CC1)S(=O)(=O)c1cccc2cnccc12 (stereo not given),,5.26 µM (active)
O[C@@H](COc1cccc2ncccc12)CN1CCN(C2c3ccccc3[C@@H]3[C@H](c4ccccc42)C3(F)F)CC1 (stereo not given in full),,20.9 µM (active)
CC(C)C[C@@H](N)[C@H](O)C(=O)N[C@H](C(=O)N[C@H](C(=O)N[C@@H](CC(=O)O)C(=O)O)C(C)C)C(C)C,107% (inactive),
CN1CCC(COc2cnc(-c3cccc(Cn4nc(-c5cccc(C#N)c5)ccc4=O)c3)nc2)CC1,117% (inactive),

SMILES,viability (% of control),Potency
CC(C)CN(C[C@H](O)[C@H](Cc1ccccc1)NC(=O)O[C@H]1CCOC1)S(=O)(=O)c1ccc(N)cc1,117% (inactive),
CCN(CC)CCCCNc1nc2cc(Cl)c(Cl)cc2nc1-c1ccc(-c2cccs2)s1,,10.5 µM (active)
O=C(NC[C@H](O)CO)c1ccncc1Nc1ccc(I)cc1F,,0.833 µM (active)
CCC(C)SSc1ncc[nH]1 (stereo not given),,23.5 µM (active)
COc1c(C)c2c(c(O)c1CC=C(C)CCC(=O)OCCN1CCOCC1)C(=O)OC2,,4.18 µM (active)
COc1ccc(-c2nc3ccc(C4=NNC(=O)CC4C)cc3[nH]2)cc1 (stereo not given),113% (inactive),
OCCn1cc(-c2ccc3c(c2)CCC3=NO)c(-c2ccncc2)n1,107% (inactive),
NC[C@H]1O[C@H](O[C@@H]2[C@@H](O)[C@@H](O[C@H]3O[C@H](CO)[C@@H](O)[C@H](N)[C@@H]3O)[C@H](N)C[C@@H]2N)[C@H](O)[C@@H](O)[C@H]1O,112% (inactive),
Cc1ccc(C2=Nc3ccc(Cl)cc3OC2)cc1,,1.87 µM (active)
Fc1ccc(CNc2ncnc3ccc(F)cc23)cc1,,5.26 µM (active)
CC(C)[C@H](O)C(=O)N[C@@H](C)C(=O)N[C@@H]1C(=O)N(C)CCc2ccccc21,121% (inactive),
CC(C)c1c(C(=O)Nc2ccccc2)c(-c2ccccc2)c(-c2ccc(F)cc2)n1CC[C@H](O)C[C@@H](O)CC(=O)O,,10.5 µM (active)
C[C@@H](O)[C@H]1C(=O)N2C(C(=O)OCOC(=O)C(C)(C)C)=C(SC3CN(C4=NCCS4)C3)[C@H](C)[C@H]12,95.2% (inactive),
CCc1cccc(CC)c1NC(=O)N1Cc2[nH]nc(NC(=O)c3ccc(N4CCN(C)CC4)cc3)c2C1,,18.7 µM (active)
CC(C)(CO)[C@@H](O)C(=O)NCCC(=O)O,112% (inactive),
CN(C)c1ccc(-c2nc3ncc(Cl)c(N4CCN(CC(=O)Nc5nccs5)CC4)c3[nH]2)cc1,,4.18 µM (active)
Cc1cc(OCCCS(C)(=O)=O)cc(C)c1-c1cccc(COc2ccc3c(c2)OC[C@H]3CC(=O)O)c1,,18.7 µM (active)
CN1C(=O)C(Cc2c[nH]c3ccccc23)NC1=S (stereo not given),127% (inactive),
CCN(CCO)CCCOc1ccc2c(Nc3cc(CC(=O)Nc4cccc(F)c4)[nH]n3)ncnc2c1,102% (inactive),
NCC1CCC(C(=O)O)CC1 (stereo not given),118% (inactive),
